According to PubChem BioAssay AID1963322 (National Center for Advancing Translational Sciences (NCATS), 2024):
Inconclusive results are not listed. Calls follow the shape of the full dose curve.

Each compound was assayed against cAMP-dependent protein kinase catalytic subunit alpha (Homo sapiens) (UniProt P17612) (assay: Protein Kinase A (PKA-HiBiT) SDR gain of signal screen). Conditions: PKA-HiBiT structural dynamics response (SDR), luminescence gain of signal; series mostly up to 32.9 µM; activity change, positive = signal gain: at the top concentration.
In short: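 Gain of luminescent signal after Nano-Glo HiBiT detection (10 min, RT) was the read-out. Beforehand, compounds were incubated 30 min at room temperature in the dark with 10 nM final PKA-N-HiBiT, with H-89 as positive control.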

Activity change, positive = signal gain, inactive:
O=C(c1cccc(Cl)c1F)N1CCN(Cc2cccc(Nc3nccs3)n2)CC1 -14.8%, C#Cc1cccc(Nc2ncnc3cc4c(cc23)OCCOCCOCCO4)c1 4.44%, Cc1cccc(C)c1-n1c(=O)c2cnc(Nc3ccc(N4CCN(C)CC4)cc3)nc2n2c3ccccc3nc12 -44.7%, Cc1cc(NC(=O)c2ccc(C)c(Nc3nccc(-c4cccnc4)n3)c2)cc(-n2cnc(C)c2)c1 -7.69%, COc1cc2nccc(Oc3ccc(NC(=O)Nc4ccc(F)cc4F)c(F)c3)c2cc1OC 5.98%, Cc1nc2ccc(-n3ncc(C(=O)c4cc5ccccc5[nH]4)c3N)cc2[nH]1 4.86%, Cc1sc2c(c1C)C(c1ccc(Cl)cc1)=N[C@@H](CC(=O)Nc1ccc(OCCOCCOCCOCCNc3cccc4c3C(=O)N(C3CCC(=O)NC3=O)C4=O)cc1)c1nnc(C)n1-2 (some centres not stated) 4.85%, CO[C@@H](C(=O)N1Cc2[nH]nc(NC(=O)c3ccc(N4CCN(C)CC4)cc3)c2C1)c1ccccc1 3.68%, O=C1C(c2c(O)[nH]c3ccccc23)=Nc2ccccc21 5.12%, Cc1cc(Nc2ncc3cc(-c4c(Cl)cccc4Cl)c(=O)n(C)c3n2)ccc1F -18.3%, COc1ccccc1-c1c[nH]c2ncc(-c3cncc(C(=O)N(C)C)c3)cc12 14.2%, COc1ccc(CNC(=O)Nc2ncc([N+](=O)[O-])s2)cc1 -0.27%, COc1ccc(S(=O)(=O)N(C(C)=O)c2ccccc2/C=C/c2cc[n+]([O-])cc2)cc1 5.77%, Cc1cc(C)c(/C=C2\C(=O)Nc3ccccc32)[nH]1 -43.1%, CNS(=O)(=O)c1ccc2c(c1)/C(=C/c1[nH]c3c(c1CCCN1CCN(C)CC1)CCCC3)C(=O)N2 -31.7%, Cc1nc(NC(=O)N2CCC[C@H]2C(N)=O)sc1-c1ccnc(C(C)(C)C(F)(F)F)c1 -0.666%, C=CC(=O)N1CCC(Oc2cc3c(Nc4ccc(Cl)c(Cl)c4F)ncnc3cc2OC)CC1 8.76%, Cc1ccc(NC(=O)c2ccc(CN3CCN(C)CC3)cc2)cc1Nc1nc(-c2cccnc2)cs1 5.21%, CC(C)(C)n1nc(-c2cccc3ccccc23)c2c(N)ncnc21 9.35%, O=C(Nc1cc(C(F)(F)F)ccc1N1CCCCC1)c1ccncc1 3.42%, C=CC(=O)N1CCC[C@@H](n2nc(-c3cccc(C(=O)Nc4ccc(C(C)C)c(C)c4)c3)c3c(N)ncnc32)C1 3.4%, COc1cc(NC(=O)c2cccc(-n3cc(NC(=O)Nc4cccc(C)c4)cn3)c2)cc(OC)c1OC 1.34%
